# Experimental data published in article PMC7862700, “An all-to-all approach to the identification of sequence-specific readers for epigenetic DNA modifications on cytosine”.
# What was measured:
# Assay in all cases: DAPPL (digital affinity profiling via proximity ligation, sequencing); 10 mM Tris-HCl pH 7.5, 50 mM NaCl, 1 mM DTT, 4% glycerol, room temperature, 30 min; GST-TFs on glutathione beads, 16-mer random dsDNA library, 0.1% formaldehyde crosslink after washing; high values mean tight binding
# Conditions in all cases: protein: recombinant; tags: N-terminal GST; dsDNA, one strand shown
# FLI1 = molecular target: T1, FLI1 (Homo sapiens, UniProt Q01543 1-452)
# T1 sequence: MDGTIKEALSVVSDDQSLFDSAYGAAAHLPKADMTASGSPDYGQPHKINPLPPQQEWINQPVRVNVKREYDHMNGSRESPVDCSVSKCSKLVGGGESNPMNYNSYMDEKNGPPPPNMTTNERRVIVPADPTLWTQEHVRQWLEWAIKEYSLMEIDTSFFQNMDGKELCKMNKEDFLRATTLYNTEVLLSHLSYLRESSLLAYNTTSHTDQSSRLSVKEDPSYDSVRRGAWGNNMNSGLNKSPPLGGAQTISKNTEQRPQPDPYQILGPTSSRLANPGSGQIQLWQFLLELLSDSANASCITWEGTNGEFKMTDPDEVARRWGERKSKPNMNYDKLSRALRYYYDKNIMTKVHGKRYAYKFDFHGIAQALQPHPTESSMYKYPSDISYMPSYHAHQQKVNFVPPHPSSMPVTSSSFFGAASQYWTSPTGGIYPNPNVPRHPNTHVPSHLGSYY
# Outline: (§1)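 Binding signal is given per hexamer as its read frequency for a factor divided by its frequency in the tag-only sample. GST-fused human transcription factors were expressed in yeast, captured on glutathione beads, barcoded with DNA and pooled with that sample, then incubated with 200 nmole of a 16-mer random double-stranded DNA library in Tris/NaCl/DTT/glycerol buffer for 30 min at room temperature. The pools were then washed, crosslinked, proximity-ligated, amplified by PCR and sequenced on an Illumina NextSeq500.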
# ELK1 = molecular target: T2, ELK1 (Homo sapiens, UniProt P19419 1-428)
# T2 sequence: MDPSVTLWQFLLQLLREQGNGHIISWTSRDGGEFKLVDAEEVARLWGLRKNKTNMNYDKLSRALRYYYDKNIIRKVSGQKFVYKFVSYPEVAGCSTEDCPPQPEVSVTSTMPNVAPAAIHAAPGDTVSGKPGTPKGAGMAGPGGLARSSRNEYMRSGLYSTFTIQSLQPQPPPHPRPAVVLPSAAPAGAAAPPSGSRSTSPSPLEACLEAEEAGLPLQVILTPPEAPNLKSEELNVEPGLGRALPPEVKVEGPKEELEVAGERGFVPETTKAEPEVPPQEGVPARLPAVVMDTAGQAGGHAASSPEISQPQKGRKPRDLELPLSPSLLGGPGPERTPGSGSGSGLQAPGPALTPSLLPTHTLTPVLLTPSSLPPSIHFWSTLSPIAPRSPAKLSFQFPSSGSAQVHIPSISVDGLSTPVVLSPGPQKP
# Outline: as §1
# GABPA = molecular target: T3, GABPA (Homo sapiens, UniProt Q06546 1-454)
# T3 sequence: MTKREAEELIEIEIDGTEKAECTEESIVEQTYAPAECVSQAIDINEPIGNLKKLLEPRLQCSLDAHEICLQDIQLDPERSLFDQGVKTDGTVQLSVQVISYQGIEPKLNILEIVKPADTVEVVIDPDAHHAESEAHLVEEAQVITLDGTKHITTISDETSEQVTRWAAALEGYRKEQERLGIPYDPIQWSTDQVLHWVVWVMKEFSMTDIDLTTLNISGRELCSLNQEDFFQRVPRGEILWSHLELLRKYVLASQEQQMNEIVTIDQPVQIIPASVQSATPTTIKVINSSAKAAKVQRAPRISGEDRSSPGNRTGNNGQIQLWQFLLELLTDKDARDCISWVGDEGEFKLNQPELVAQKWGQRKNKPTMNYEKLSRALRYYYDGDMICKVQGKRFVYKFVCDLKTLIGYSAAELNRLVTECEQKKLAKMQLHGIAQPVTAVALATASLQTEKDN
# Outline: as §1
# ERG = molecular target: T4, ERG (Homo sapiens, UniProt P11308 1-479)
# T4 sequence: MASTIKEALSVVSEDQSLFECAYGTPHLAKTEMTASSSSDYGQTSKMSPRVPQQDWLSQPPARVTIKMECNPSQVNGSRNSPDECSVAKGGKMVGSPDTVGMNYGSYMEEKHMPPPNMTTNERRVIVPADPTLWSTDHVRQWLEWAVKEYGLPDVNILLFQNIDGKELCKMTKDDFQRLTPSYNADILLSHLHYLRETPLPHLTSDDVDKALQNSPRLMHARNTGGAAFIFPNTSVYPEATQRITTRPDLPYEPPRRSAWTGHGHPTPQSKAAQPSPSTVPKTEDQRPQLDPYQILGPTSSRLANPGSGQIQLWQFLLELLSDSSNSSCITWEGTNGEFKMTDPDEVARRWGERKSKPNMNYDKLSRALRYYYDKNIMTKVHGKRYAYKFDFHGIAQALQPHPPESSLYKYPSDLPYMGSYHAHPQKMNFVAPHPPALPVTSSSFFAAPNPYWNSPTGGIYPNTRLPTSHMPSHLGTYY
# Outline: as §1
# ELF1 = ELF1 (Homo sapiens, UniProt P32519 1-619)
# Outline: as §1
# EHF = molecular target: T5, EHF (Homo sapiens, UniProt Q9NZC4 1-300)
# T5 sequence: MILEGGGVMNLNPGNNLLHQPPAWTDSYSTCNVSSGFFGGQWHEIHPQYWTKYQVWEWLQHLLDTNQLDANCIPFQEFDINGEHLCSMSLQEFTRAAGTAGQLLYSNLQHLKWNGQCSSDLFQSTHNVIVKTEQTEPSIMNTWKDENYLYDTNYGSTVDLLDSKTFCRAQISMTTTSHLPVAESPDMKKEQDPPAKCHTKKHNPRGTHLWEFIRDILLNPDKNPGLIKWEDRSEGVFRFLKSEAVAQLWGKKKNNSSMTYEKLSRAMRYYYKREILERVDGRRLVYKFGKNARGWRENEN
# Outline: as §1
# SPI1 = SPI1 (Homo sapiens, UniProt P17947 1-270)
# Outline: as §1
# SPIB = SPIB (Homo sapiens, UniProt Q01892 1-262)
# Outline: as §1
# ELK3 = molecular target: T6, ELK3 (Homo sapiens, UniProt P41970 1-407)
# T6 sequence: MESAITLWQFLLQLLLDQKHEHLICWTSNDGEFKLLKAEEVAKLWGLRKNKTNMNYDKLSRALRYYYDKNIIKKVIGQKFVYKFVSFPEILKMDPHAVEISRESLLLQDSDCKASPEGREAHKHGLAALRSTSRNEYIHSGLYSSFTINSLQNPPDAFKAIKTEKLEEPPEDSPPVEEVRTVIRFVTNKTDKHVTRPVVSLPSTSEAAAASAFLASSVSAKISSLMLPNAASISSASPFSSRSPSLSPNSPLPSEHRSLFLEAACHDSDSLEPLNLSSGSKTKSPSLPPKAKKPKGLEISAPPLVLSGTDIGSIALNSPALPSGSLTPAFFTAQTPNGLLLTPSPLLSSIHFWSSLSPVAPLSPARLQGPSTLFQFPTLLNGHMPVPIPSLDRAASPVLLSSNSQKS
# Outline: as §1
# FEV = molecular target: T7, FEV (Homo sapiens, UniProt Q99581 1-238)
# T7 sequence: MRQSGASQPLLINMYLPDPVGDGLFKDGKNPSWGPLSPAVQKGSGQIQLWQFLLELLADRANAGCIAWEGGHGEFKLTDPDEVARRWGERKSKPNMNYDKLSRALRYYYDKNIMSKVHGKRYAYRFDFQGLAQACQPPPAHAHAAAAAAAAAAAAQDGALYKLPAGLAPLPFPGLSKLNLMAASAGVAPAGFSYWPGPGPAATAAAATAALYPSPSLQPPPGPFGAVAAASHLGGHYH
# Outline: as §1
# ETV5 = ETV5 (Homo sapiens, UniProt P41161 1-510)
# Outline: as §1
# SPIC = molecular target: T8, SPIC (Homo sapiens, UniProt Q8N5J4 1-248)
# T8 sequence: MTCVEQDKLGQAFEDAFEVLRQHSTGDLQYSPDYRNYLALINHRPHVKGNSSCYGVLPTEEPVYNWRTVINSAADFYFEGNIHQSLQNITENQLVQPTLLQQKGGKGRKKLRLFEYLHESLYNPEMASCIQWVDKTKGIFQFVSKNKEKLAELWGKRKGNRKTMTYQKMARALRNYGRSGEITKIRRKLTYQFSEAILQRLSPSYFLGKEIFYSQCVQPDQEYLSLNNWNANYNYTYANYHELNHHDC
# Outline: as §1
# ELF4 = ELF4 (Homo sapiens, UniProt Q99607 1-663)
# Outline: as §1
# ELK4 = molecular target: T9, ELK4 (Homo sapiens, UniProt P28324-2 1-405)
# T9 sequence: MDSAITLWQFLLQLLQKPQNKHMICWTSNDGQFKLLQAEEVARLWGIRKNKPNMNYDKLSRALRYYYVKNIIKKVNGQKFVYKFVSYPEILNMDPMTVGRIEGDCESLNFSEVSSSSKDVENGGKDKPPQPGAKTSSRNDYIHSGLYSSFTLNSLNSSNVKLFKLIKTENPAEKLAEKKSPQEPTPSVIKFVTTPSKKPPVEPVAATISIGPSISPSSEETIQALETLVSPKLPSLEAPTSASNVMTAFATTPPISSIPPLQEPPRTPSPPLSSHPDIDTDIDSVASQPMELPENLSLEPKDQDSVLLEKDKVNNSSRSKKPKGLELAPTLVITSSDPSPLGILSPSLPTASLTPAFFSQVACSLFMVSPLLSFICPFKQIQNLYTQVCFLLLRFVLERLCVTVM
# Outline: as §1
# ETV2 = molecular target: T10, ETV2 (Homo sapiens, UniProt O00321 1-342)
# T10 sequence: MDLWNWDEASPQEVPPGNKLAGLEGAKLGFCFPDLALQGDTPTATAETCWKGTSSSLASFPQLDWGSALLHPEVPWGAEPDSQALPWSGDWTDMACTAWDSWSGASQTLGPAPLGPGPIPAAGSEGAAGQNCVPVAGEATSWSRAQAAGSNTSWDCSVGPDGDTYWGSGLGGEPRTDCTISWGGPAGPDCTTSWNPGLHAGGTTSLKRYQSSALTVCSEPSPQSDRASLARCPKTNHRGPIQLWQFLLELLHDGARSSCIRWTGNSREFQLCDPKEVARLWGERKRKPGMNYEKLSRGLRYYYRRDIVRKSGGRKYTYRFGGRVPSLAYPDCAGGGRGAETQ
# Outline: as §1
# ELF3 = molecular target: T11, ELF3 (Homo sapiens, UniProt P78545 1-371)
# T11 sequence: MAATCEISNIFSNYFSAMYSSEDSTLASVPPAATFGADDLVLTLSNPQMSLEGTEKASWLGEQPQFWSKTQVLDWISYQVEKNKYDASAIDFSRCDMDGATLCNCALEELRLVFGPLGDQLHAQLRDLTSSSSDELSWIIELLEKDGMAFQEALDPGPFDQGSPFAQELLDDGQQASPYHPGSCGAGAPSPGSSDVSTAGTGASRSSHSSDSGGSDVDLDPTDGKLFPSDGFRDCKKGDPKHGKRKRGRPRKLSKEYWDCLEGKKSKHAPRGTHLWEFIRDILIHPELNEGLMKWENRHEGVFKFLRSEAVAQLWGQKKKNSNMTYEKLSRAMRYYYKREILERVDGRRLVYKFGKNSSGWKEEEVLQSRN
# Outline: as §1
# ETV1 = ETV1 (Homo sapiens, UniProt P50549 1-477)
# Outline: as §1
# Sequence of ELF1 (P32519 whole entry): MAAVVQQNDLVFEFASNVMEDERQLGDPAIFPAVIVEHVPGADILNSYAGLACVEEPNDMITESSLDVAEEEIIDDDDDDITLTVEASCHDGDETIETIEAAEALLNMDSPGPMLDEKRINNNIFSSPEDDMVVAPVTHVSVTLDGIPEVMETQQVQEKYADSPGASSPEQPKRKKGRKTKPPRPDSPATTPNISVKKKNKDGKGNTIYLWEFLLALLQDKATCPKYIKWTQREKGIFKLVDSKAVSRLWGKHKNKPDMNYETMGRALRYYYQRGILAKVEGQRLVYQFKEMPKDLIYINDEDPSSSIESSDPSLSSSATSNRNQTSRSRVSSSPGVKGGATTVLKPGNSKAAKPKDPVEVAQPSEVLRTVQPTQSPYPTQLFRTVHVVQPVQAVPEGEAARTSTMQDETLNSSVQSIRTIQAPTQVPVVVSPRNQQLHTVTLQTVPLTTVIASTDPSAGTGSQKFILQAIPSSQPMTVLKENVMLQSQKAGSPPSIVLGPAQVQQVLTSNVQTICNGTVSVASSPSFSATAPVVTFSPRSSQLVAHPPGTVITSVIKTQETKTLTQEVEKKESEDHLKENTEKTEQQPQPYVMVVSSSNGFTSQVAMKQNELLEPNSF
# Sequence of SPIB (Q01892 whole entry): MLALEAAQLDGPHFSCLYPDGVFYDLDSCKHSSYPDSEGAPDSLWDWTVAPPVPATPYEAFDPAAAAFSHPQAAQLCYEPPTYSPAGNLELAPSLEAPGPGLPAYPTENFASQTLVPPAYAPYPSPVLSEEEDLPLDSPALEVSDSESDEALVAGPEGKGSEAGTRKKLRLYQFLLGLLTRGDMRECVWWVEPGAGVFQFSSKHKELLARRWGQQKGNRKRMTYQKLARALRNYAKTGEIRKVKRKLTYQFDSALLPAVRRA
# Sequence of ELF4 (Q99607 whole entry): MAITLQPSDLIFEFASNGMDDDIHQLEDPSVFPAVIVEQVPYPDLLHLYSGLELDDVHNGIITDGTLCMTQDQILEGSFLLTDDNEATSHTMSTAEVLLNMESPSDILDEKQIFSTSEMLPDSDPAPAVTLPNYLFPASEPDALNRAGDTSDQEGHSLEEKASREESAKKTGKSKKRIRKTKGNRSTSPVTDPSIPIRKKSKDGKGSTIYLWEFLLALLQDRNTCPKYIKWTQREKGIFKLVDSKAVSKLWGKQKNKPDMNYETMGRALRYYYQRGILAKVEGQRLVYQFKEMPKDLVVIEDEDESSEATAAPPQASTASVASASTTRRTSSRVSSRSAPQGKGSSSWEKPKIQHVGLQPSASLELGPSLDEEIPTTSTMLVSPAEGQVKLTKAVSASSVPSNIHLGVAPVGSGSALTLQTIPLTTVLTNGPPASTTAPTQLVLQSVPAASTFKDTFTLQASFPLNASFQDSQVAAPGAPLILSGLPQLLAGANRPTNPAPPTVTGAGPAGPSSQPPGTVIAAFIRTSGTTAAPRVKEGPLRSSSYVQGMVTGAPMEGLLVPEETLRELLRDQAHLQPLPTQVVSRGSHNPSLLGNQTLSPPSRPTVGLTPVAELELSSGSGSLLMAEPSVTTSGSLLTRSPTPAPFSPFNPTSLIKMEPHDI
# Sequence of ETV1 (P50549 whole entry): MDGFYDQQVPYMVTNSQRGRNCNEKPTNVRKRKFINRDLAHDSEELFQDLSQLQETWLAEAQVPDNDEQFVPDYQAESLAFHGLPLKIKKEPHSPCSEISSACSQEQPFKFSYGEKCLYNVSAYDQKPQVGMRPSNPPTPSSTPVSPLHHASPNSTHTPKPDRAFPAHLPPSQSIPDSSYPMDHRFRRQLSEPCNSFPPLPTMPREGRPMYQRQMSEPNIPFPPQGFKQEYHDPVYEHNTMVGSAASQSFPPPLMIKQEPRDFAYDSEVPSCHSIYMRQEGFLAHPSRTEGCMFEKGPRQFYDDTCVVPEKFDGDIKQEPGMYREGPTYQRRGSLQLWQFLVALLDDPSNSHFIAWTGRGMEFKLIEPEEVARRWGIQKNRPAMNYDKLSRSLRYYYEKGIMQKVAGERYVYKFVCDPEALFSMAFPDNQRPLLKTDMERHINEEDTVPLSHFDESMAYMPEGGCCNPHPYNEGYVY
# Sequence of ETV5 (P41161 whole entry): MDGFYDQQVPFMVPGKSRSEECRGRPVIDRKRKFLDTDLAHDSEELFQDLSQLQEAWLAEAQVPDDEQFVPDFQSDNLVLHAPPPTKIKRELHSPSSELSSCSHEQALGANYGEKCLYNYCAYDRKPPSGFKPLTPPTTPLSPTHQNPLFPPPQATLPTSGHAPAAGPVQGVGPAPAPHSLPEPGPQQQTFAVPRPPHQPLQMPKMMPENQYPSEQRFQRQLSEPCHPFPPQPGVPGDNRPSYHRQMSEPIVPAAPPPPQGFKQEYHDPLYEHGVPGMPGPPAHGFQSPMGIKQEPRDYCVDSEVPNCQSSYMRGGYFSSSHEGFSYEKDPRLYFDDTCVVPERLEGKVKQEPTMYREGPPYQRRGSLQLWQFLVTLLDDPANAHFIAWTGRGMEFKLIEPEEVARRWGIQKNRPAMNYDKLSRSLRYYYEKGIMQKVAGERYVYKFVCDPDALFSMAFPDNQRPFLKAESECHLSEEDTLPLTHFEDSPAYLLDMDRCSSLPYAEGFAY
Sequence,binding signal (FLI1),binding signal (ELK1),binding signal (GABPA),binding signal (ERG),binding signal (ELF1),binding signal (EHF),binding signal (SPI1),binding signal (SPIB),binding signal (ELK3),binding signal (FEV),binding signal (ETV5),binding signal (SPIC),binding signal (ELF4),binding signal (ELK4),binding signal (ETV2),binding signal (ELF3),binding signal (ETV1)
GTCCCT,"1.15 fold enrichment (6-mer frequency, TF over GST control)","1.29 fold enrichment (6-mer frequency, TF over GST control)","1.2 fold enrichment (6-mer frequency, TF over GST control)","1.24 fold enrichment (6-mer frequency, TF over GST control)","1.28 fold enrichment (6-mer frequency, TF over GST control)","1.27 fold enrichment (6-mer frequency, TF over GST control)","1.38 fold enrichment (6-mer frequency, TF over GST control)","1.18 fold enrichment (6-mer frequency, TF over GST control)","1.16 fold enrichment (6-mer frequency, TF over GST control)","1.28 fold enrichment (6-mer frequency, TF over GST control)","1.18 fold enrichment (6-mer frequency, TF over GST control)","1.29 fold enrichment (6-mer frequency, TF over GST control)","1.31 fold enrichment (6-mer frequency, TF over GST control)","1.27 fold enrichment (6-mer frequency, TF over GST control)","1.22 fold enrichment (6-mer frequency, TF over GST control)","1.23 fold enrichment (6-mer frequency, TF over GST control)","1.26 fold enrichment (6-mer frequency, TF over GST control)"
GCGTCC,"1.26 fold enrichment (6-mer frequency, TF over GST control)","1.27 fold enrichment (6-mer frequency, TF over GST control)","1.27 fold enrichment (6-mer frequency, TF over GST control)","1.28 fold enrichment (6-mer frequency, TF over GST control)","1.26 fold enrichment (6-mer frequency, TF over GST control)","1.22 fold enrichment (6-mer frequency, TF over GST control)","1.23 fold enrichment (6-mer frequency, TF over GST control)","1.3 fold enrichment (6-mer frequency, TF over GST control)","1.29 fold enrichment (6-mer frequency, TF over GST control)","1.36 fold enrichment (6-mer frequency, TF over GST control)","1.16 fold enrichment (6-mer frequency, TF over GST control)","1.23 fold enrichment (6-mer frequency, TF over GST control)","1.2 fold enrichment (6-mer frequency, TF over GST control)","1.25 fold enrichment (6-mer frequency, TF over GST control)","1.08 fold enrichment (6-mer frequency, TF over GST control)","1.37 fold enrichment (6-mer frequency, TF over GST control)","1.26 fold enrichment (6-mer frequency, TF over GST control)"
